# Laboratory results reported in PubChem BioAssay.
# For part of these data: Measured potencies and affinities stand elsewhere. Active and inactive are the calls of the source. Unless noted, how the calls were made is not given here.
# Tests used:
# [1] = biological target: Cell division control protein 42 homolog (Homo sapiens) (UniProt P60953); experiment: inhibition of fluorescent GTP binding to constitutively active Cdc42 – biochemical, multiplex bead flow cytometry, Bodipy-FL-GTP, dose response (AID 1333;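 active means fitted half-maximal concentration within the tested dose range, moderate curve steepness, a statistically real signal drop, and little compound fluorescence or tag-binding interference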)
# [2] = biological target: Cell division control protein 42 homolog (Homo sapiens) (UniProt P60953); experiment: inhibition of fluorescent GTP binding to wildtype Cdc42 – biochemical, multiplex bead flow cytometry, Bodipy-FL-GTP, dose response (AID 1334;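 active means fitted half-maximal concentration within the tested range, moderate curve steepness, significant signal drop, and little compound fluorescence or bead-linkage interference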); conditions: bead-based flow cytometry, Bodipy-FL-GTP binding to GST-Cdc42; at 100 µM (top of the series) unless noted
# [3] = biological target: GTPase HRas (Homo sapiens) (UniProt P01112); experiment: Ras wt fluorescent GTP loading blockade – biochemical, wildtype, multiplex bead flow cytometry, dose response (AID 1335;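 active means fitted half-maximal concentration within 10 nM to 100 µM, steepness 0.5 to 2, significant signal drop, low assay interference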); conditions: bead-based flow cytometry, Bodipy-GTP binding to GST-Ras; at 100 µM (top of the series) unless noted
# [4] = test system: Ras-related protein Rab-7a (dog), GTP binding; experiment: blockers of fluorescent GTP binding to Rab7 – biochemical, wildtype, multiplex bead flow cytometry, dose response (AID 1336)
# [5] = biological target: Ras-related C3 botulinum toxin substrate 1 (Homo sapiens) (UniProt P63000); experiment: inhibition of wildtype Rac1 nucleotide loading – biochemical, multiplex bead flow cytometry, dose response (AID 1340;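 active means dose curve with midpoint inside tested range, moderate steepness, plateau gap beyond fit error, low compound glow and bead-link interference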); conditions: GST-Rac1 beads, Bodipy-FL-GTP binding; at 100 µM (top of the series) unless noted
# [6] = biological target: GTPase HRas (Homo sapiens) (UniProt P01112); experiment: blockade of GTP loading onto mutant Ras – biochemical, activated mutant, multiplex bead flow cytometry, dose response (AID 1341;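 active means dose-response curve with midpoint inside the tested range, moderate steepness, significant amplitude and little compound fluorescence or bead-attachment interference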;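 further: GST-tagged constitutively activated Ras mutant immobilized on beads and multiplexed with other GTPases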)
# GTPase HRas (Homo sapiens), sequence (P01112 whole entry, looked up): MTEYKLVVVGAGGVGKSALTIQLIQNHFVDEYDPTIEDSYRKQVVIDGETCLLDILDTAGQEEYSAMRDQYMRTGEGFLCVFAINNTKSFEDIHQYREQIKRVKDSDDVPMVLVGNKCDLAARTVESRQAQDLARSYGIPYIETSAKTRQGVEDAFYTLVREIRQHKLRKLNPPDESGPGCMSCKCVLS
# Cell division control protein 42 homolog (Homo sapiens), sequence (P60953 whole entry, looked up): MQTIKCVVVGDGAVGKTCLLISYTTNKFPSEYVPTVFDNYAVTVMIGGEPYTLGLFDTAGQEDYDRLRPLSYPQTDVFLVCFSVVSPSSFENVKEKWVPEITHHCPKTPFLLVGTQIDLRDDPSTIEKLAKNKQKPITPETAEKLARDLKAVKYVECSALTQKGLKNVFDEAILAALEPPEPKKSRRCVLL
SMILES,outcome [1],"fluorescence, percent of control (lower = inhibition) [2] [%]","GTP binding, percent of control [3] [%]",outcome [4],"GTP binding signal, raw median fluorescence (lower = inhibition) (MCF (arbitrary fluorescence units)) [5]",outcome [6]
COCCNC(=O)c1cnn2c(C(F)F)cc(-c3ccccc3)nc12,inactive,40,85.2,inactive,204,inactive
O=[N+]([O-])c1ccc2c(c1)c(-c1ccccc1)nc1nncn12,inactive,31.3,72.1,inactive,203,inactive
CCOC(=O)N1CCN(/C=C(\C#N)c2nc3ccccc3s2)CC1,inactive,80.8,92.3,inactive,240,inactive
CN(/N=C/c1cccnc1)C1=NS(=O)(=O)c2ccccc21,inactive,36.2,50.7,inactive,137,inactive
CCOC(=O)/C=C1\SCC(=O)N1CCOc1cccc(Br)c1,inactive,94.9,164,inactive,185,inactive
CCCN1C(=O)/C(=C\C=C2\N(CC)c3ccccc3C2(C)C)SC1=S,inactive,104,140,inactive,307,inactive
Cc1c(NC(=O)CCN2C(=O)c3ccccc3C2=O)c(=O)n(-c2ccccc2)n1C,inactive,42.1,90.3,inactive,322,inactive
Cc1ccc(Nc2c(F)c(F)c(F)c(F)c2C(=O)O)c(C)c1,inactive,92.8,109,inactive,75.2,inactive
COc1ccc([N+](=O)[O-])cc1NC(=S)NC(NC(=O)Cc1ccc(OC)c(OC)c1)C(Cl)(Cl)Cl (stereo not given),inactive,75.7,139,inactive,151,inactive
Cc1ccc(Nc2cc(C(=O)O)c3ccccc3n2)c(C)c1,inactive,60.5,83.7,inactive,33.1,inactive
Cc1noc(C)c1COc1cccc(C(=O)NCc2ccccc2Cl)c1,inactive,91.7,163,inactive,186,inactive
CCNC(=S)N=Nc1c(O)[nH]c2ccc([N+](=O)[O-])cc12,inactive,32.4,72.3,inactive,141,inactive
Cc1cccc(CCSc2ncccc2C(=O)O)c1,inactive,119,320,inactive,97,inactive
Cc1ccc(-n2c(=O)cc(N3CCN(C(=O)c4ccco4)CC3)[nH]c2=O)cc1,inactive,36.6,81.3,inactive,286,inactive
Cc1cc(=O)[nH]c2c(N=Nc3ccc(O)cc3)c(N)nn12,inactive,31.3,69.7,inactive,161,inactive
Cc1ccc(-c2csc3nc4c5ccccc5c(NCCCN5CCOCC5)nn4c(=O)c23)cc1,inactive,32,68.7,inactive,176,inactive
COc1cc(/C=C/c2ccc3cccc([N+](=O)[O-])c3n2)ccc1OCC(=O)O,inactive,32.7,76.2,inactive,160,inactive
Clc1ccc(CN(Cc2ccc(Cl)cc2)c2nn[nH]n2)cc1,inactive,28.2,85,inactive,246,inactive
N#C/C(=C/c1ccc(-c2cc(C(=O)O)cc(C(=O)O)c2)o1)c1nc2ccccc2s1,inactive,27,66.4,inactive,110,inactive
Cc1cc(NCc2sc(C(=O)O)cc2C)ccc1Br,inactive,57.8,81.7,inactive,33.8,inactive
Cc1cccc(S(=O)(=O)c2c(N)n(/N=C/c3cccnc3)c3nc4ccccc4nc23)c1,inactive,81.3,51.7,inactive,135,inactive
CC(C)(C)NC(=O)CSc1nccn1Cc1ccccc1,inactive,33.3,78.6,inactive,144,inactive
N#Cc1c2nc3ccccc3nc2n2cc(NC(=O)c3ccc(F)cc3)ccc12,inactive,49.3,64.8,inactive,158,inactive
CCc1nnc(NS(=O)(=O)c2ccc(Nc3ccc4nonc4c3[N+](=O)[O-])cc2)s1,inactive,26.3,65.4,inactive,147,inactive
Cc1ccc(N=Nc2c(N)[nH]n3c(=O)cc(-c4ccccc4)nc23)cc1,inactive,64.1,125,inactive,118,inactive
COc1ccc(CC(C)N2CCN(Cc3ccccc3)CC2)c(OC)c1 (stereo not given),inactive,38.1,85.3,inactive,272,inactive
O=C(O)c1cc2ccccc2nc1OCc1ccccc1,inactive,49.1,200,inactive,46.4,inactive
O=C(CSc1nnc2c(n1)[nH]c1ccccc12)Nc1ccc(S(=O)(=O)Nc2ncccn2)cc1,inactive,33.3,72.8,inactive,148,inactive
Cn1nc(C(F)(F)F)c(/C=N/OC(=O)c2ccccc2)c1SCc1ccc(Cl)cc1,inactive,98.8,181,inactive,175,inactive
COc1ccc(C(CC(=O)O)NC(=O)c2cc3cc(Br)ccc3oc2=O)cc1OC (stereo not given),inactive,31,78.7,inactive,213,inactive
